In PubChem BioAssay one finds composite z-score and z-score data, which are given here for ten compounds.

Structures are written as SMILES. The source made the active and inactive calls.

Assay [1] is described as follows: anti-His antibody binders, primary screen, artefact control for SMM control protein annotation, biochemical, small-molecule microarray, 635 nm fluorescence (AID 1128).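 Note: score merges feature fluorescence with signal-to-noise for each printed compound spot.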 As to conditions: anti-His Alexa647 antibody binding, higher = more signal.
Assay [2] concerns Human papillomavirus type 1a E7 protein (residues 1-88). The experiment in a line: HPV1a E7 small-molecule binders, primary screen, biochemical, small-molecule microarray, residues 1-88, 635 nm (AID 1129). The conditions noted are these: small-molecule microarray binding, fluorescence 635 nm; higher = more signal.
In assay [3] the target is Focal adhesion kinase 1 (Homo sapiens) (UniProt Q05397). The experiment in a line: small-molecule microarray binders of FAK, primary screen, biochemical, 635/667 nm fluorescence, BSA, DTT (AID 1130).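 Note: composite of spot emission at 667 nm and signal to noise over triplicate slides.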 The conditions noted are these: PTK2 binding, 635 nm fluorescence, higher = more signal.
Sequence of Focal adhesion kinase 1 (Homo sapiens) (Q05397 whole entry, looked up): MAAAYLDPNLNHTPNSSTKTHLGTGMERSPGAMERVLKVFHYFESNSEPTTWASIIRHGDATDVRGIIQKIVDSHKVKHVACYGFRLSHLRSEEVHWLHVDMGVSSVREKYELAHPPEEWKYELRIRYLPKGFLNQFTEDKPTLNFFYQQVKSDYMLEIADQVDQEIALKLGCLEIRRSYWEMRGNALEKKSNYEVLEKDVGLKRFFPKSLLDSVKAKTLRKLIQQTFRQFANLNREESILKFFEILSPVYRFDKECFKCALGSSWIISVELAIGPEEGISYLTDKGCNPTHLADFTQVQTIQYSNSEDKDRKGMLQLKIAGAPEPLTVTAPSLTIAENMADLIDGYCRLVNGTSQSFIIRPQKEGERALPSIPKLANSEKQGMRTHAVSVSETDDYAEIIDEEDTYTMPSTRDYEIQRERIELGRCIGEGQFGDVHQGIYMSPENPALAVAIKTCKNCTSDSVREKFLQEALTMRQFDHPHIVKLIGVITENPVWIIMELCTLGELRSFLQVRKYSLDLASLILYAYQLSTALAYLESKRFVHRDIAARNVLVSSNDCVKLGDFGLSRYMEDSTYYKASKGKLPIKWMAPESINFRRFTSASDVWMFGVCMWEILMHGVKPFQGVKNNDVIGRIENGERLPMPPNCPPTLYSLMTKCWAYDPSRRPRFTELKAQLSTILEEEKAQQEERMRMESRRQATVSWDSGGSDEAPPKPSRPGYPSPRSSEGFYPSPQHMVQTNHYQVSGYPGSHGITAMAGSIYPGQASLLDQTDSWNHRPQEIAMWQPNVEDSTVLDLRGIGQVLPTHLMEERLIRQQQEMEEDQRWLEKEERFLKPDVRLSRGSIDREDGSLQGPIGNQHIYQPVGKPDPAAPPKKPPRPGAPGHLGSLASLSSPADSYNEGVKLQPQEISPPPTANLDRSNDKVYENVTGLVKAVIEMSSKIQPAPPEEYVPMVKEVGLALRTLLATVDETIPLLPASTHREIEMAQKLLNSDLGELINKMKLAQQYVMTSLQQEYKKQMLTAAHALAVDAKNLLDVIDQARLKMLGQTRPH
For assay [4], the system named is Fibrinogen (Alexa647-labelled). The experiment in a line: fibrinogen binders on compound microarrays, profiling panel, artefact control for SMM control-protein annotation, biochemical, small-molecule microarray, 635/667 nm fluorescence (AID 1131).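 Note: z-score merges 667 nm fluorescence with per-spot signal-to-noise over triplicate slides.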 As to conditions: fibrinogen-A647 binding fluorescence, higher = more signal.
The target in assay [5] is Follistatin (Homo sapiens) (UniProt P19883). The experiment in a line: follistatin binders on small-molecule microarrays, primary screen, biochemical, small-molecule microarray, 635/667 nm fluorescence (AID 1132). As to conditions: FST binding, 635 nm fluorescence, higher = more signal.
Sequence of Follistatin (Homo sapiens) (P19883 whole entry, looked up): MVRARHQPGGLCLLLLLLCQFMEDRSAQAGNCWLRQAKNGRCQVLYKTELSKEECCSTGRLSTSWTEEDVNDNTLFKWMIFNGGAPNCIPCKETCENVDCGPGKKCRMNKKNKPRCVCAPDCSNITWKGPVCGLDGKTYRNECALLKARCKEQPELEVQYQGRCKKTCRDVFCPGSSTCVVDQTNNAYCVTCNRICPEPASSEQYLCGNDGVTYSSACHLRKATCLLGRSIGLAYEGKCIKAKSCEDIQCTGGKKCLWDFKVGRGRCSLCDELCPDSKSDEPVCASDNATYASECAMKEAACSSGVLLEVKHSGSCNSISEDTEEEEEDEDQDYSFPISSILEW
The target of assay [6] is Fibroblast growth factor 2 (Homo sapiens) (UniProt P09038). The experiment in a line: FGF2 binders on small-molecule microarrays, primary screen, biochemical, small-molecule microarray, 635/667 nm fluorescence (AID 1133). The conditions noted are these: small-molecule microarray binding, FGF2, fluorescence 635/667; higher = more signal.
Sequence of Fibroblast growth factor 2 (Homo sapiens) (P09038 whole entry, looked up): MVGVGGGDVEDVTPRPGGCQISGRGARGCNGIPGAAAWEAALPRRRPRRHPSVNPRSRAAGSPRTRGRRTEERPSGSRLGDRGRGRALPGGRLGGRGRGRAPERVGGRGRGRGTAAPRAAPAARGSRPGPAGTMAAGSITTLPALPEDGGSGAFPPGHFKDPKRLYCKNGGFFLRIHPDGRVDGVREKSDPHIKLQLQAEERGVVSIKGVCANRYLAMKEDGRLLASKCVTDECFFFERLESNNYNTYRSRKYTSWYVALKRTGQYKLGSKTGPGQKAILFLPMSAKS
Assay [7] can be described thus: mitochondrial membrane potential change in A549 cells, profiling panel, cell-based, JC-1 fluorescence, basal, 24 h, 100 nL (AID 1138).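 Note: A549 lung adenocarcinoma cells under basal conditions with no added stimulus; test concentration not given here.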 As to conditions: higher = more signal.
Assay [8] has as its system Lefty1. The experiment in a line: Lefty1 binders on small-molecule microarrays, primary screen, biochemical, small-molecule microarray, 635/667 nm fluorescence (AID 1139). As to conditions: small-molecule microarray binding, fluorescence 635/667; higher = more signal.
Assay [9] relates to wheat germ agglutinin (Triticum aestivum), Alexa647-labelled. The experiment in a line: wheat germ agglutinin binders on compound microarrays, profiling panel, artefact control for SMM control-protein annotation, biochemical, small-molecule microarray, 635/667 nm fluorescence (AID 1140).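 Note: score merges 667 nm feature emission with signal to noise over triplicate slides.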 As to conditions: WGA-A647 binding, 635 nm fluorescence, higher = more signal.
Assay [10] concerns the target Luciferin 4-monooxygenase (Photinus pyralis) (UniProt P08659). Description: firefly luciferase enzyme inhibitors, primary screen, biochemical, luminescence, purified enzyme, 2006 set (AID 1141).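 Note: cell-free assay with purified firefly luciferase at 100 ng per well in PBS; test concentration not given here.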 The conditions noted are these: SteadyGlo luminescence, 30 min, higher = more signal, called active from +8 up or from −8 down.

Sequence of Luciferin 4-monooxygenase (Photinus pyralis) (P08659 whole entry, looked up): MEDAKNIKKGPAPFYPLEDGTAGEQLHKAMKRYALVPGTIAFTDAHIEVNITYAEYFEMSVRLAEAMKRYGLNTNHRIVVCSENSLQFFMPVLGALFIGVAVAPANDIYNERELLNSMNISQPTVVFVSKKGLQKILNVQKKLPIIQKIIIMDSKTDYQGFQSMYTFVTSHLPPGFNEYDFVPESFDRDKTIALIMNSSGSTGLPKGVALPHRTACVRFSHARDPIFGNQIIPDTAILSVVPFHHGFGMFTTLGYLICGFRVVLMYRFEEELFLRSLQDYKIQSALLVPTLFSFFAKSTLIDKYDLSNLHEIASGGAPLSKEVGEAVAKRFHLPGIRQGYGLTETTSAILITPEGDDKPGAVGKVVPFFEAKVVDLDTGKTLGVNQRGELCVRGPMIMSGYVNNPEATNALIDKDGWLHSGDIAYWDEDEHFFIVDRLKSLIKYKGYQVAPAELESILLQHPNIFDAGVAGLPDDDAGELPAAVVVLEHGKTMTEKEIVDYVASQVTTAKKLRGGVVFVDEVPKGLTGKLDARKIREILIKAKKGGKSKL

As for `CCc1cccc(NC(=O)O[C@H]2[C@H](OC(=O)Nc3ccccc3-c3ccccc3)[C@H](OC(=O)Nc3ccccc3-c3ccccc3)[C@@H](OC)O[C@@H]2CO)c1`, the composite z-score in assay [1] was found to be 0.979; in [2], 1.21; in assay [3], 0.775; in assay [4], 1.01; in [5], 1.36; in assay [6], 0.598. Also, the results for the composite z-score in assay [8] and in assay [9] were 1.21 and 0.834, respectively. Also, the z-score was -1.35 in [7] and 1.09 (inactive) in assay [10].

On to `[N-]=[N+]=NCc1ccccc1C[C@@]1(C(=O)NCCN2CCOCC2)N=C(c2ccc(OCCCO)cc2)O[C@@H]1c1ccccc1`, for which the composite z-score in [1] is 1.42; in assay [2], 1.18; in assay [3] it was 0.444; in [4], 0.947; in [5], 1.23; in assay [6], -0.426. Also, the composite z-score in assay [8] was 0.573; in assay [9], 0.639. The z-score was 1.44 in assay [7] and -1.04 (inactive) in [10].

For the compound `COC(=O)[C@@]1(Cc2ccc(F)cc2)[C@H]2c3cc(C(=O)N4CCCC4)n(Cc4ccc(C(F)(F)F)nc4)c3C[C@H]2CN1C(=O)c1ccccc1`, the composite z-score in assay [1] was 1.2; in [2] it was 1.19; in assay [3], 1.16; in assay [4], 1.01; in assay [5], 1.38; in assay [6], -0.71. Moreover, the values for the composite z-score in assay [8] and in [9] were -0.13 and 1.06, respectively. The z-score is 1.3 in [7] and 3.14 (inactive) in assay [10].

Take `COc1ccc([Si](C)(C)[C@H]2[C@H](CC(=O)N(CCO)Cc3ccccc3)O[C@@]3(C(=O)N(Cc4cccc(N5CCCCC5=O)c4)c4ccccc43)[C@@H]2C)cc1`: the composite z-score stood at 1.13 in assay [1]; 0.694 in [2]; 0.18 in [3]; 0.267 in assay [4]; 0.724 in assay [5]; 1.23 in assay [6]. Further, the results for the composite z-score in assay [8] and in assay [9] were 0.931 and 0.311, respectively. The z-score is -0.153 in assay [7] and -1.55 (inactive) in [10].

Take `C=CCC(OC(C)=O)[C@@H]1[C@@H](N(Cc2ccc(-c3ccccc3)cc2)C(=O)Cc2ccc(OC)cc2)c2cc(OCCCO)ccc2N1C(=O)c1ccc2ccccc2c1` (stereo not given in full): the composite z-score in assay [1] is -0.365; in [2], -0.168; in assay [3] it was -0.0078; in assay [4], 0.186; in [5] it was 0.458; in assay [6] it was 0.338. The composite z-score in [8] was determined as 0.146; in assay [9] it was 0.266. Also, the z-score in assay [7] was 0.865; in assay [10] it was 0.161 (inactive).

With `[N-]=[N+]=NCc1ccccc1[C@H]1OC(c2ccc(OCCCO)cc2)=N[C@@]1(CCS(=O)(=O)c1ccccc1)C(=O)NCCN1CCOCC1`, the composite z-score in assay [1] came out at 1.35; in [2], 1.27; in assay [3] it was 0.907; in assay [4] it was 1.04; in assay [5] it was 0.777; in assay [6], 0.188. Besides, the composite z-score is -0.237 in [8] and 0.57 in assay [9]. For the same compound, the results for the z-score in [7] and in assay [10] were 0.577 and -3.06 (inactive), respectively.

Regarding `COC(=O)C(CC#Cc1ccc2c(c1)[C@]1(C(=O)N2)[C@H](C(=O)N2CCCCCCC2)[C@H]2C(=O)O[C@H](c3ccccc3)[C@H](c3ccccc3)N2[C@@H]1c1ccc(OCCO)cc1)C(=O)OC`, the composite z-score in [1] came out at 3.39; in assay [2], 1.32; in assay [3], 4.91; in assay [4] it was 0.943; in assay [5], 1.49; in [6], 1.6. Besides, the composite z-score is 1.79 in assay [8] and 1.77 in assay [9]. Also, the z-score in assay [7] was -0.949; in assay [10] it was 0.035 (inactive).

As to `CCOC(=O)C=C1C[C@@H](c2cccc([N+](=O)[O-])c2)O[C@@H](c2cccc([N+](=O)[O-])c2)O1`, the composite z-score was 1.1 in assay [1]; 1.11 in [2]; 0.867 in [3]; 0.871 in assay [4]; 0.669 in [5]; 0.715 in [6]. In addition, the composite z-score in [8] was 0.279; in assay [9], 0.697. Further, the z-score was 3.03 in assay [7] and 1.31 (inactive) in [10].

With `COCCCNC(=O)[C@@]1(c2ccc([N+](=O)[O-])cc2)CC(=O)N(C2CCCCC2)[C@@H]1c1ccc(CO)cc1I`, the composite z-score in assay [1] is 3.3; in assay [2], 1.2; in assay [3], 0.964; in [4] it was 0.014; in [5] it was 1.45; in [6] it was 1.44. Moreover, the values for the composite z-score in assay [8] and in assay [9] were 0.418 and 0.524, respectively. Besides, the z-score in assay [7] was 2.77; in assay [10], -0.883 (inactive).

Regarding `COC(=O)[C@@]1(Cc2ccccc2)[C@H]2c3cc(C(=O)N(C)C)n(CCF)c3C[C@H]2CN1C(=O)c1ccccc1`, the composite z-score in assay [1] was 2.32; in [2], 0.728; in assay [3] it was 0.326; in assay [4], 0.339; in [5], 0.0139; in [6], -0.551. The composite z-score in [8] is -0.773; in assay [9] it was 0.969. Further, the z-score in assay [7] was 0.551; in assay [10] it was 1.02 (inactive).
